# Records with an inconclusive call do not appear. Activity calls are given as the source filed them. How the source made its calls, unless noted: active means hit-call score of the fitted dose curve at least 0.9, where 1 is the maximum; inactive means score below 0.9.
# Columns and labels:
# [1] = target: Glucocorticoid receptor (Homo sapiens) (UniProt P04150); experiment: ATG_GR_TRANS: Attagene TRANS-FACTORIAL HepG2 Assay for human Glucocorticoid Receptor (GR) (AID 2282978; active means hit-call score of the fitted dose curve at least 0.9, where 1 is the maximum;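 further: activators score as hits since higher reporter transcript over DMSO is fitted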); details: HepG2 Attagene TRANS GR reporter, mRNA transcription
# Procedure, shortened: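 HepG2 transient transfection, multiple reporter units, GAL4-UAS under NR-GAL4 chimera control. 24 h treatment. Reporter mRNA by RT-PCR/CE fluorescence, DMSO as negative control.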
# [2] = target: Bile acid receptor (Homo sapiens) (UniProt Q96RI1); experiment: ATG_FXR_TRANS: Attagene TRANS-FACTORIAL HepG2 Assay for Farnesoid X Receptor (FXR) (AID 2282979; active means hit-call score of the fitted dose curve at least 0.9, where 1 is the maximum;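 further: hits raise reporter mRNA above DMSO so AC50 marks FXR activation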); details: HepG2 Attagene TRANS FXR-GAL4 reporter transcription
# Procedure, shortened: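 Chimeric FXR-GAL4 activity in transiently transfected human HepG2 liver cells is scored as induction of reporter mRNA after 24 h of dosing. Detection uses RT-PCR with fluorescent labelling and capillary electrophoresis, with DMSO serving as baseline.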
# [3] = ATG_M_32_TRANS: Attagene TRANS-FACTORIAL HepG2 Assay for M32 Transcription Factor (Internal Marker) (AID 2282984; active means hit-call score of the fitted dose curve at least 0.9, where 1 is the maximum;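 further: transcript level of a background control reporter unit measured by RT-PCR and capillary electrophoresis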); details: HepG2 Attagene TRANS M32 internal marker reporter
# Procedure, shortened: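 HepG2 cells transiently transfected with GAL4-UAS reporter units, dosed for 24 hours. Reporter mRNA quantified by RT-PCR, 6-FAM labelling, HpaI digestion and capillary electrophoresis; internal-marker signal fitted upward relative to DMSO.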
# [4] = target: Nuclear receptor subfamily 4 group A member 2 (Homo sapiens) (UniProt P43354); experiment: ATG_NURR1_TRANS: Attagene TRANS-FACTORIAL HepG2 Assay for human Nuclear Receptor Related Protein 1 (NURR1) (AID 2282985; active means hit-call score of the fitted dose curve at least 0.9, where 1 is the maximum); details: HepG2 Attagene TRANS reporter, mRNA readout
# Procedure, shortened: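 HepG2 cells transiently transfected with NURR1-Gal4 chimera and GAL4-UAS reporter units; after 24 hr compound exposure, reporter mRNA quantified by RT-PCR and capillary electrophoresis; gain of signal fitted against DMSO.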
# [5] = ATG_NFI_CIS: Attagene CIS-FACTORIAL HepG2 Assay for human Nuclear Factor I (NFI) (AID 2282989); details: HepG2 cis-regulatory reporter, NFI response element transcription; actives raise or lower the signal
# Procedure, shortened: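 Transfected HepG2 liver cells, exposed 24 h, supplied total RNA for oligo(dT) reverse transcription and reporter-specific PCR. Labelled, HpaI-cut fragments were sized by capillary electrophoresis; DMSO set the baseline for bidirectional fitting.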
# [6] = target: Myc proto-oncogene protein (Homo sapiens) (UniProt P01106); experiment: ATG_Myc_CIS: Attagene CIS-FACTORIAL HepG2 Assay for human Myelocytomatosis (Myc) Proto-Oncogene Transcription Factor (AID 2282990); details: HepG2, Attagene cis-reporter transcription factor activity; actives raise or lower the signal
# Procedure, shortened: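 Fluorescence intensity of reporter-specific cDNA fragments, separated by capillary electrophoresis, gives the signal. Transfected HepG2 cells carrying cis-promoter reporter constructs are incubated with compound for 24 h; DMSO serves as baseline.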
# [7] = ATG_NRF2_ARE_CIS: Attagene CIS-FACTORIAL HepG2 Assay for human Nuclear Factor Erythroid 2 Related Factor 2 (NFR2) response to Antioxidant Response Elements (ARE) (AID 2282992); details: HepG2 Attagene ARE/NRF2 reporter, transcription factor activity; actives raise or lower the signal;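 on AC50: reporter mRNA level measured by RT-PCR and capillary electrophoresis fluorescence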
# Procedure, shortened: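 Transient MRTU transfection of HepG2; 24 h compound exposure; TriZol RNA, RT with oligo(dT), PCR, 6-FAM primer extension, HpaI cut, CE. Bidirectional fit vs DMSO.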
# [8] = ATG_Oct_MLP_CIS: Attagene CIS-FACTORIAL HepG2 Assay for human Octamer-Binding Transcription Factor (Oct) (AID 2282993); details: HepG2 Attagene cis-factorial Oct reporter, mRNA; actives raise or lower the signal
# Procedure, shortened: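 Using HepG2 cells bearing transfected cis-reporter constructs, mRNA induction was read after 24 h by fluorescent RT-PCR and capillary electrophoresis, with DMSO defining baseline for gain- or loss-of-signal fits.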
# [9] = target: Cellular tumor antigen p53 (Homo sapiens) (UniProt P04637); experiment: ATG_p53_CIS: Attagene CIS-FACTORIAL HepG2 Assay for human p53 Transcription Factor (AID 2282994); details: HepG2 p53 cis-element reporter, Attagene mRNA; actives raise or lower the signal
# Procedure, shortened: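 HepG2, transient MRTU transfection (cis promoter elements, endogenous TFs); 24 h dosing; RNA isolation, RT-PCR, 6-FAM primer extension, HpaI digest, CE fluorescence; bidirectional fit vs DMSO.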
# [10] = BSK_3C_TissueFactor: BioMAP Diversity Plus: 3C Assay for Tissue Factor Biomarker Activity (AID 2282997); details: BioMAP 3C HUVEC, tissue factor biomarker readout; actives raise or lower the signal
# Procedure, shortened: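 Values derive from bidirectional curve fitting against DMSO of Tissue Factor ELISA signals, taken 24 h after dosing primary human umbilical vein endothelial cells.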
# [11] = BSK_3C_uPAR: BioMAP Diversity Plus: 3C Assay for Urokinase-type plasminogen activator receptor (uPAR) Biomarker Activity (AID 2282998); details: BioMAP 3C HUVEC, uPAR biomarker ELISA; actives raise or lower the signal
# Procedure, shortened: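 In this endothelial cell-based assay, human umbilical vein primary cells were treated with chemicals and harvested at 24 h. uPAR was quantified using ELISA, with gains or losses fitted relative to DMSO controls.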
# [12] = BSK_3C_VCAM1: BioMAP Diversity Plus: 3C Assay for Vascular cell adhesion molecule 1 (VCAM1) Biomarker Activity (AID 2282999); details: BioMAP 3C HUVEC, VCAM1 ELISA, cytokine-stimulated; actives raise or lower the signal
# Procedure, shortened: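 Human umbilical vein endothelial cells (3C system), biomarker read by ELISA 24 h after dosing; bidirectional fit against DMSO baseline. Cytotoxicity tracked by SRB total-protein staining in parallel cultures at biomarker time.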
# [13] = BSK_4H_Eotaxin3: BioMAP Diversity Plus: 4H Assay for Eotaxin 3 Biomarker Activity (AID 2283000); details: primary human endothelial cells (HUVEC); actives raise or lower the signal;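 further: CCL26 protein level quantified by ELISA in parallel with SRB cytotoxicity check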
# Procedure, shortened: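 Endothelial primary cells (human umbilical vein) exposed to compound for 24 h. ELISA detection of Eotaxin-3.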
# [14] = target: Estrogen-related receptor gamma (Homo sapiens) (UniProt P62508); experiment: ATG_ERRg_TRANS: Attagene TRANS-FACTORIAL HepG2 Assay for human Estrogen-Related Receptor gamma (ERRg) (AID 2282977; active means hit-call score of the fitted dose curve at least 0.9, where 1 is the maximum;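 further: hits increase reporter signal over DMSO so potencies reflect activators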); details: HepG2 Attagene TRANS reporter, ERRg transactivation
# Procedure, shortened: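 Transfect HepG2 with multiple GAL4-UAS reporter transcription units; dose chemicals 24 h; isolate RNA, reverse-transcribe with oligo(dT), PCR-amplify, label with 6-FAM, digest with HpaI; size fragments by capillary electrophoresis. DMSO serves as negative control.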
# [15] = ATG_M_06_TRANS: Attagene TRANS-FACTORIAL HepG2 Assay for M06 Transcription Factor (Internal Marker) (AID 2282983; active means hit-call score of the fitted dose curve at least 0.9, where 1 is the maximum;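 further: reporter transcript level by RT-PCR then capillary electrophoresis fluorescence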); details: HepG2 Attagene TRANS M06 internal marker reporter
# Procedure, shortened: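 Measured by capillary electrophoresis of fluorescently labelled RT-PCR products, this endpoint reflects reporter mRNA in HepG2 cells harbouring exogenous NR-GAL4 reporter constructs after 24 h exposure, with DMSO as baseline.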
# [16] = target: Transcriptional activator Myb (Homo sapiens) (UniProt P10242); experiment: ATG_Myb_CIS: Attagene CIS-FACTORIAL HepG2 Assay for human Myeloblastosis (Myb) Proto-Oncogene Transcription Factor (AID 2282986); details: HepG2 Attagene CIS-FACTORIAL Myb reporter transcription; actives raise or lower the signal
# Procedure, shortened: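 Multiplexed cis-reporter system in HepG2: transient transfection, 24 h treatment, mRNA readout by RT-PCR and capillary electrophoresis. Both increases and decreases are scored versus DMSO negative control.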
# [17] = ATG_NF_kB_CIS: Attagene CIS-FACTORIAL HepG2 Assay for human Nuclear Factor Kappa B (NF-kB) (AID 2282991); details: HepG2 Attagene cis-factorial NF-kB reporter mRNA; actives raise or lower the signal
# Procedure, shortened: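 After 24 h compound incubation, transfected HepG2 cells yield total RNA; reporter cDNA is PCR-amplified, end-labelled with 6-FAM, HpaI-digested and analysed on a genetic analyser. Endogenous factor activity, DMSO-referenced bidirectional fit.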
# [18] = target: Oxysterols receptor LXR-alpha (Homo sapiens) (UniProt Q13133); experiment: ATG_LXRa_TRANS: Attagene TRANS-FACTORIAL HepG2 Assay for human Liver X Receptor alpha (LXRa) (AID 2282980; active means hit-call score of the fitted dose curve at least 0.9, where 1 is the maximum); details: HepG2 Attagene TRANS reporter, LXRa transactivation
# Procedure, shortened: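 Transient HepG2 transfectants, 24 h dosing, RT-PCR/CE mRNA reporter quantitation; gain-of-signal vs DMSO.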
# [19] = target: Oxysterols receptor LXR-beta (Homo sapiens) (UniProt P55055); experiment: ATG_LXRb_TRANS: Attagene TRANS-FACTORIAL HepG2 Assay for human Liver X Receptor beta (LXRb) (AID 2282981; active means hit-call score of the fitted dose curve at least 0.9, where 1 is the maximum); details: HepG2 Attagene TRANS GAL4-LXRb reporter, mRNA
# Procedure, shortened: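 HepG2 cells transiently transfected with GAL4-UAS reporter units for chimeric NR-Gal4 proteins, dosed for 24 h. Reporter transcripts measured by RT-PCR and capillary electrophoresis; gain-of-signal fitting relative to DMSO.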
# [20] = target: Nuclear respiratory factor 1 (Homo sapiens) (UniProt Q16656); experiment: ATG_NRF1_CIS: Attagene CIS-FACTORIAL HepG2 Assay for human Nuclear Respiratory Factor 1 (NRF1) Orphan Gene (AID 2282987); details: HepG2 NRF1 cis-element reporter, Attagene multiplex; actives raise or lower the signal
# Procedure, shortened: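 Endogenous factor activity was captured via cis-element-driven reporter transcripts in HepG2 cells. Following 24 h chemical treatment, transcripts were quantified by RT-PCR and capillary electrophoresis.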
# Cellular tumor antigen p53 (Homo sapiens), sequence (P04637 whole entry, looked up): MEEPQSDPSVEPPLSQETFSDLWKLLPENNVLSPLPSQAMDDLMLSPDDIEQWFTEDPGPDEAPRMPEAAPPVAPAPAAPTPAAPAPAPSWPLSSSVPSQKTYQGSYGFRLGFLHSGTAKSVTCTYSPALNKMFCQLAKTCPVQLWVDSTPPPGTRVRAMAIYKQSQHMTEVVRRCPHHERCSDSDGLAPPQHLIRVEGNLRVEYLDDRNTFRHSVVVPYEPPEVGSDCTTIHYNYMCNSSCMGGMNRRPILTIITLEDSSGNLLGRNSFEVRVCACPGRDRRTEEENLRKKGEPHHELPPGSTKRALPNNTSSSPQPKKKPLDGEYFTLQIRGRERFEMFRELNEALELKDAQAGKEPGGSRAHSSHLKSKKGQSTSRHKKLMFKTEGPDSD
# Oxysterols receptor LXR-alpha (Homo sapiens), sequence (Q13133 whole entry, looked up): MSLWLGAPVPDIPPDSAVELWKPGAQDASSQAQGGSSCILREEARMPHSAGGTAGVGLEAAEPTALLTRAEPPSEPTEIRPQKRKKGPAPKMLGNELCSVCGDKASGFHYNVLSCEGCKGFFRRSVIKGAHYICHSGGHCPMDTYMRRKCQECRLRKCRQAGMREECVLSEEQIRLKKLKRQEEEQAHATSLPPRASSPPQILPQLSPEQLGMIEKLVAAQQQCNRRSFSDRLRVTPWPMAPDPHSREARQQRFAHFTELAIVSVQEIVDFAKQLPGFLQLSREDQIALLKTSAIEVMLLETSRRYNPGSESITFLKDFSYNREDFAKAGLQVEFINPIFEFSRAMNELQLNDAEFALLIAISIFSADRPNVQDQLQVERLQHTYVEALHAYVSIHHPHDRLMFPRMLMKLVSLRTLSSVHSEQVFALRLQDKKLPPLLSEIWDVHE
# Bile acid receptor (Homo sapiens), sequence (Q96RI1 whole entry, looked up, the tested form may be a part): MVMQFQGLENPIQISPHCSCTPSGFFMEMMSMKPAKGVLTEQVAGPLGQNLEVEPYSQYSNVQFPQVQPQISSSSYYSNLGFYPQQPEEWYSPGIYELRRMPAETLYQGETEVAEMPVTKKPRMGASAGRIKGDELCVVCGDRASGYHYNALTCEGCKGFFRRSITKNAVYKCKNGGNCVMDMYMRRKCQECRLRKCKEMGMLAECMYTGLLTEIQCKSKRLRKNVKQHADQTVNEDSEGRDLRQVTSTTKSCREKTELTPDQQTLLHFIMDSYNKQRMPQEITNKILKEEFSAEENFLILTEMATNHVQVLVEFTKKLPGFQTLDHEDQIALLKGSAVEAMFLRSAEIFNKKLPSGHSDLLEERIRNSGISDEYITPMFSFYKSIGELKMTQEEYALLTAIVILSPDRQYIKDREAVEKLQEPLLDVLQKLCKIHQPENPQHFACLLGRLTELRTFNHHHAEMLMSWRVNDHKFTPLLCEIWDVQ
# Nuclear respiratory factor 1 (Homo sapiens), sequence (Q16656 whole entry, looked up): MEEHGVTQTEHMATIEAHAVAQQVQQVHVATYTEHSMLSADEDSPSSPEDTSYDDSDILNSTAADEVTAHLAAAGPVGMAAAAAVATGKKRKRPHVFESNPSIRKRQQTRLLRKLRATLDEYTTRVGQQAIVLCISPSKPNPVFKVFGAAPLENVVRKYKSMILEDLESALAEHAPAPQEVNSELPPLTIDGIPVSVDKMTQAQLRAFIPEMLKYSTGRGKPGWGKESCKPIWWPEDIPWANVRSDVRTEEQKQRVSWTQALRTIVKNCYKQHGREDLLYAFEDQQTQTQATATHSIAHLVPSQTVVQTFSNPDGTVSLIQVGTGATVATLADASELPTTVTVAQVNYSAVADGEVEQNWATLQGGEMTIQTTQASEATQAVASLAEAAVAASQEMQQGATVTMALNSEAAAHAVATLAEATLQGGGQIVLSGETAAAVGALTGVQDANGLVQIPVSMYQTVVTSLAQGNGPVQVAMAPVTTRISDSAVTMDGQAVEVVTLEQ
# Transcriptional activator Myb (Homo sapiens), sequence (P10242 whole entry, looked up): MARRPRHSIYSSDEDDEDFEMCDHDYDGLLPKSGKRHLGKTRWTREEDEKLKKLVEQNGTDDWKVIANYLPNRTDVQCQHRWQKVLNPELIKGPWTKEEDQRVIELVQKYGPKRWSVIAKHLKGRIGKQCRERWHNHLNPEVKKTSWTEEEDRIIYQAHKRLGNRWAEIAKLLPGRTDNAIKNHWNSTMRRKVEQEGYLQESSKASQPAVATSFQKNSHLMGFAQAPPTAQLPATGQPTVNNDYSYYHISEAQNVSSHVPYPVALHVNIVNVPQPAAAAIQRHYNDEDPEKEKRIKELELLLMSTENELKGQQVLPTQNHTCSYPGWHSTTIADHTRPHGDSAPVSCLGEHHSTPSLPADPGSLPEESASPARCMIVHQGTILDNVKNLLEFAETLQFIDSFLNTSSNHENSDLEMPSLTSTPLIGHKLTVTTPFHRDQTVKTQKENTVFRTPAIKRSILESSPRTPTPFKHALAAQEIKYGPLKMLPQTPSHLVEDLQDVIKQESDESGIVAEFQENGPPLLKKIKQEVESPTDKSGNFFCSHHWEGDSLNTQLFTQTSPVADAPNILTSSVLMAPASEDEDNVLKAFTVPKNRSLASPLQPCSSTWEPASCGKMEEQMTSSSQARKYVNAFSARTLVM
# Estrogen-related receptor gamma (Homo sapiens), sequence (P62508 whole entry, looked up, the tested form may be a part): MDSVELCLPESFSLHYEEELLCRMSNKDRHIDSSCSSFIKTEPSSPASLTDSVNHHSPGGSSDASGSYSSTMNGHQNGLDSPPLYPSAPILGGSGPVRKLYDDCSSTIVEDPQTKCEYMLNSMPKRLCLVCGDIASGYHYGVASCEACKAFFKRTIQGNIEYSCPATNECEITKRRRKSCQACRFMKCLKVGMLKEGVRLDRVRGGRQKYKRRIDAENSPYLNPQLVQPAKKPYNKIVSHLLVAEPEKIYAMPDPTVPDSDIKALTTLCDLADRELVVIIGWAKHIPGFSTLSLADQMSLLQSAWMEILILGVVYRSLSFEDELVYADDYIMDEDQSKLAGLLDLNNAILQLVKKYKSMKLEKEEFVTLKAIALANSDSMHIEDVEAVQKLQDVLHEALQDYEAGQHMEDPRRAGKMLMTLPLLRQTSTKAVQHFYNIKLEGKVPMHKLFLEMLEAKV
# Myc proto-oncogene protein (Homo sapiens), sequence (P01106 whole entry, looked up, the tested form may be a part): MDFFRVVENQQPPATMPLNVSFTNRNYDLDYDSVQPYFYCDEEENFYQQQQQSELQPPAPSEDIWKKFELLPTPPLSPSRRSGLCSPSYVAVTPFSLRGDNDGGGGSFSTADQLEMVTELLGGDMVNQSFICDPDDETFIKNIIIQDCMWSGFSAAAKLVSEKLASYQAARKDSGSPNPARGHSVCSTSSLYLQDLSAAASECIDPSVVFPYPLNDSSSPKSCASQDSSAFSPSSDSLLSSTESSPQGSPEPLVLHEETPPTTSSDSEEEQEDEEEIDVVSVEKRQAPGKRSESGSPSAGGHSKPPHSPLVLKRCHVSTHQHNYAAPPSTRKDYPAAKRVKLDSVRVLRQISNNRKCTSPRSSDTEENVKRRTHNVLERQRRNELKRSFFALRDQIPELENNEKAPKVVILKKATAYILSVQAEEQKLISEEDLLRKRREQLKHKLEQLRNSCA
# Glucocorticoid receptor (Homo sapiens), sequence (P04150 whole entry, looked up, the tested form may be a part): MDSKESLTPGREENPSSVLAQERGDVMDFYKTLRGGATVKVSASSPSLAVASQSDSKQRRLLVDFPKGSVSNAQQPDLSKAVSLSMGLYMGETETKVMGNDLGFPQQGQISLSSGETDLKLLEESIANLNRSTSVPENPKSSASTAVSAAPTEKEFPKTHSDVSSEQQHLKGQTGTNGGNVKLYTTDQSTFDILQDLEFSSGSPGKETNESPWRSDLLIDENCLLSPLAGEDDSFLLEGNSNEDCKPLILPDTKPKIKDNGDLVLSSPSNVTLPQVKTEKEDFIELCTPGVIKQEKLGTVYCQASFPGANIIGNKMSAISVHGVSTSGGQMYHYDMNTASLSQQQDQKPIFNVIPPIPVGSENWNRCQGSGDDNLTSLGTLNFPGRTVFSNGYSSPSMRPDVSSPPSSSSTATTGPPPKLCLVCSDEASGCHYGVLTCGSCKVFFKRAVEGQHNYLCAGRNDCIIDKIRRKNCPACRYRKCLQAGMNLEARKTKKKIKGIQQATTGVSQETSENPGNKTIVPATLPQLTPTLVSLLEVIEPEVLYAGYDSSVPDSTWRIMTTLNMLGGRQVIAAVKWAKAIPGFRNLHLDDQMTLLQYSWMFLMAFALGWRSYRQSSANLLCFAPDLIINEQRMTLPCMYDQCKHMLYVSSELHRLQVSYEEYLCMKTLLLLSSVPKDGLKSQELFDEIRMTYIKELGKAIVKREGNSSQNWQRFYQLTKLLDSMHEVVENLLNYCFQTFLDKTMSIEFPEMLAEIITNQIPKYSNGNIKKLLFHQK
# Nuclear receptor subfamily 4 group A member 2 (Homo sapiens), sequence (P43354 whole entry, looked up, the tested form may be a part): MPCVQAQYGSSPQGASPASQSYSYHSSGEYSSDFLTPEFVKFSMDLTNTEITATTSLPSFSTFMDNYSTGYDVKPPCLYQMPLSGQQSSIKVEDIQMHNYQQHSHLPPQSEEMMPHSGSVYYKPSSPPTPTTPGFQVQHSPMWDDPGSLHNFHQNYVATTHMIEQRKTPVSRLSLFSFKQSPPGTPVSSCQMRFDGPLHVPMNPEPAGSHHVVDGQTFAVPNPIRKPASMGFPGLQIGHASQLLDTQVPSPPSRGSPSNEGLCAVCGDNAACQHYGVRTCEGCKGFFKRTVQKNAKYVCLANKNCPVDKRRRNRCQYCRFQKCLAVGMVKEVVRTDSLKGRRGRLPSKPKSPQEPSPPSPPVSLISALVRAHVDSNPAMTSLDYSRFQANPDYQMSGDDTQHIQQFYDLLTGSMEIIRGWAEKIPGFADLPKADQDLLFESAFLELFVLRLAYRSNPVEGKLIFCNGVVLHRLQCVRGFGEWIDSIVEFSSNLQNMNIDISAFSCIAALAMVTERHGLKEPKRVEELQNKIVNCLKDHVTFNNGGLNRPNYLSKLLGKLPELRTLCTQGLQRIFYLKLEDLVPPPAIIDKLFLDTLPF
compound,measurement,setting,value
Cc1c(C(=O)O)c(O)cc2c1C(=O)c1c(O)c([C@@H]3O[C@H](CO)[C@@H](O)[C@H](O)[C@H]3O)c(O)c(O)c1C2=O,outcome,[1],inactive
same,outcome,[2],inactive
same,outcome,[3],inactive
same,outcome,[4],inactive
same,outcome,[5],inactive
same,outcome,[6],inactive
same,outcome,[7],inactive
same,outcome,[8],inactive
same,outcome,[9],inactive
same,outcome,[10],inactive
same,outcome,[11],inactive
same,outcome,[12],inactive
same,outcome,[13],inactive
CCCCCCC(=O)OCC,outcome,[14],inactive
same,outcome,[15],inactive
same,outcome,[3],inactive
same,outcome,[4],inactive
same,outcome,[16],inactive
same,outcome,[5],inactive
same,outcome,[6],inactive
same,outcome,[17],inactive
same,outcome,[7],inactive
same,outcome,[8],inactive
same,outcome,[9],inactive
same,outcome,[10],inactive
same,outcome,[11],inactive
same,outcome,[12],inactive
same,outcome,[13],inactive
CCOc1ccc2c(c1)C(C)=CC(C)(C)N2,outcome,[14],inactive
same,AC50,[18],38.2 µM (active)
same,outcome,[19],inactive
same,outcome,[3],inactive
same,AC50,[4],124 µM (active)
same,AC50,[20],133 µM (active)
same,AC50,[5],166 µM (active)
same,outcome,[6],inactive
same,AC50,[7],27.1 µM (active)
same,AC50,[8],142 µM (active)
same,outcome,[9],inactive
same,outcome,[10],inactive
same,outcome,[11],inactive
same,outcome,[12],inactive
same,outcome,[13],inactive
CN1CCN(Cc2cc(-c3ccc4[nH]c(=O)oc4c3)co2)[C@@H](c2ccc(F)cc2)C1,outcome,[1],inactive
same,outcome,[2],inactive
same,outcome,[18],inactive
same,outcome,[15],inactive
same,outcome,[3],inactive
same,outcome,[4],inactive
same,outcome,[20],inactive
same,outcome,[5],inactive
same,AC50,[17],8.72 µM (active)
same,AC50,[7],61.4 µM (active)
same,AC50,[8],45.4 µM (active)
same,AC50,[9],12.1 µM (active)
same,outcome,[10],inactive
same,AC50,[11],26.7 µM (active)
same,outcome,[12],inactive
same,outcome,[13],inactive
CCCCCCCCCCCC(=O)OC,outcome,[1],inactive
same,outcome,[2],inactive
same,outcome,[18],inactive
same,outcome,[19],inactive
same,outcome,[15],inactive
same,outcome,[4],inactive
same,outcome,[5],inactive
same,outcome,[6],inactive
same,outcome,[17],inactive
same,outcome,[7],inactive
same,outcome,[8],inactive
same,outcome,[9],inactive
same,outcome,[10],inactive
same,outcome,[11],inactive
same,outcome,[12],inactive
same,outcome,[13],inactive
Cc1nc(C)nc(N2C[C@@H](C)N(c3ccnc([C@@H](C)O)n3)[C@@H](C)C2)n1,outcome,[14],inactive
same,outcome,[1],inactive
same,outcome,[2],inactive
same,outcome,[19],inactive
same,outcome,[15],inactive
same,outcome,[3],inactive
same,outcome,[16],inactive
same,outcome,[5],inactive
same,outcome,[17],inactive
same,outcome,[7],inactive
same,outcome,[8],inactive
same,outcome,[9],inactive
same,outcome,[10],inactive
same,AC50,[11],12.9 µM (active)
same,outcome,[12],inactive
same,outcome,[13],inactive
CCNc1cccc(C)c1,outcome,[14],inactive
same,outcome,[18],inactive
same,outcome,[19],inactive
same,outcome,[15],inactive
same,outcome,[4],inactive
same,outcome,[16],inactive
same,outcome,[20],inactive
same,outcome,[5],inactive
same,outcome,[6],inactive
same,outcome,[17],inactive
same,outcome,[7],inactive
same,outcome,[8],inactive
same,outcome,[9],inactive
same,outcome,[10],inactive
same,outcome,[11],inactive
same,outcome,[12],inactive
same,outcome,[13],inactive
